The supplement of paper PMC13094657
± gives the standard deviation of the averaged measurements.

Tests used:
[1] = tested on: MDA-MB-231; experiment: cell viability relative to vehicle unstimulated control (fraction); higher = more viable cells; details: pre-treatment time: 18 h then 24 h IFNg/TNF
[2] = tested on: MDA-MB-231; experiment: kynurenine production, fold change vs DMSO IFNg/TNF control; higher = more kynurenine produced (less inhibition); details: pre-treatment time: 18 h then 24 h IFNg/TNF
Outline: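 After trichloroacetic acid and p-dimethylaminobenzaldehyde treatment, supernatants were read at 492 nm, with 0–100 μM standards. These came from MDA-MB-231 cells (7 × 10^4/well, 96-well plates) pre-treated 18 h with natural products in 0.1% DMSO and then exposed 24 h to IFNγ (1 U/ml) and TNF (6.25 ng/ml) at 37°C. Values for kynurenine production are fold changes over same-plate cytokine-stimulated vehicle wells, averaged over duplicate plates in the first screening round.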
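Wherever cell viability relative to vehicle unstimulated control is given: viability of the cells left after supernatant collection, read with Deep Blue dye added for 4 h, as absorbance at 570 nm minus 600 nm.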

Structure (SMILES) | cell viability [1] | kynurenine production [2]
O[C@@H]1[C@@H](O)[C@@H](OC/C=C/c2ccccc2)O[C@H](CO[C@@H]2OC[C@H](O)[C@H](O)[C@H]2O)[C@H]1O [Rosavin] (compound dose: 10 uM) | 1.003 ± 0.0045 | 0.882 ± 0.2
CN1CCC[C@@H]1CC(=O)C[C@@H]1CCCN1C [Cuscohygrine] (compound dose: 10 uM) | 0.977 ± 0.14 | 0.962 ± 0.027
C=C1CC[C@@H]2[C@](C)(COC(=O)CCC(=O)O)[C@H](OC(=O)CCC(=O)O)CC[C@@]2(C)[C@@H]1/C=C/C1=CCOC1=O [Dehydroandrographolide succinate] (compound dose: 10 uM) | 0.898 ± 0.11 | 1.2 ± 0.089
C[C@H]1O[C@@H](Oc2ccc(COC(=O)CC(O)(CC(=O)OCc3ccc(O[C@@H]4O[C@H](CO)[C@@H](O)[C@H](O)[C@H]4O)cc3)C(=O)Oc3ccc(O[C@H]4O[C@H](CO)[C@@H](O)[C@H](O)[C@H]4O)cc3)cc2)[C@H](O)[C@@H](O)[C@@H]1O (stereo partly drawn) [Parishin] (compound dose: 10 uM) | 0.985 ± 0.054 | 0.792 ± 0.13
OCC1=C[C@@H](O)[C@@H]2C=CO[C@@H](O[C@@H]3O[C@H](CO)[C@@H](O)[C@H](O)[C@H]3O)[C@H]12 [Aucubin] (compound dose: 10 uM) | 1.01 ± 0.02 | 0.87 ± 0.041
C[C@@]12C[C@H](c3ccoc3)O[C@@]13C[C@H](OC3=O)[C@H]1[C@H]2C[C@@H]2C[C@H]1C(=O)O2 [Diosbulbin B] (compound dose: 10 uM) | 0.78 ± 0.24 | 0.779 ± 0.13
CC(C)=CCC[C@](C)(O[C@@H]1O[C@H](CO)[C@@H](O)[C@H](O)[C@H]1O)[C@H]1CC[C@]2(C)[C@@H]1[C@H](O)C[C@@H]1[C@@]3(C)CC[C@H](O)C(C)(C)[C@@H]3CC[C@]12C [Ginsenoside C-K] (compound dose: 10 uM) | 0.969 ± 0.016 | 0.912 ± 0.14
C[C@@H]1CC[C@H]2C(C)(C)[C@H]3C[C@@]12CC[C@@]3(C)O [Cedrol] (compound dose: 10 uM) | 0.977 ± 0.06 | 1.06 ± 0.019
C[C@@]12CC[C@@H]3[C@@](CC[C@H]4[C@@]3(C)CCC[C@@]4(C)C(=O)O)(CC1=O)C2 [Isosteviol] (compound dose: 10 uM) | 1.02 ± 0.084 | 0.998 ± 0.055
COc1ccc(SC)cc1 [4-methoxythioanisole] (compound dose: 10 uM) | 0.965 ± 0.057 | 0.973 ± 0.12
CC(=O)OCC1=CCC2C(C=C(C)C(=O)C3(OC(C)=O)CC(C)C(OC(=O)c4ccccc4)C3C1OC(C)=O)C2(C)C (stereo not drawn) [Euphorbia factor L7b] (compound dose: 10 uM) | 1.07 ± 0.03 | 0.936 ± 0.035
C=CC(=C)CCC=C(C)CCC=C(C)C [(E)-β-Farnesene] (compound dose: 10 uM) | 0.977 ± 0.015 | 0.723 ± 0.27
CC1=C2[C@@H](OC1=O)[C@H](O)[C@]13[C@H]4C[C@@H](C(C)(C)C)[C@]15[C@@H](OC(=O)[C@@H]5O)O[C@@]23C(=O)O4 [Ginkgolide K] (compound dose: 10 uM) | 0.996 ± 0.15 | 0.988 ± 0.29
CC(=O)O[C@H]1/C(CO)=C\C[C@H]2[C@@H](/C=C(/C)C(=O)[C@@]3(OC(C)=O)C[C@H](C)[C@H](OC(=O)c4ccccc4)[C@H]13)C2(C)C [Euphorbia factor L24] (compound dose: 10 uM) | 1.09 ± 0.022 | 0.911 ± 0.078
CC1(C)CCCC2(C)C1CCC1(C)OCCC12 (stereo not drawn) [Ambroxide] (compound dose: 10 uM) | 0.964 ± 0.053 | 0.891 ± 0.13
C=C(C)[C@@H]1CC[C@@H](C)[C@@H]2CCC(C)=C[C@@H]21 [Amorpha-4,11-diene] (compound dose: 10 uM) | 1.01 ± 0.06 | 0.961 ± 0.19
COC(=O)[C@]12OC[C@]34[C@H]([C@@H](O)[C@@H]1O)[C@@]1(C)CC(=O)C(O)=C(C)[C@@H]1C[C@H]3OC(=O)[C@H](OC(=O)C=C(C)C)[C@@H]24 [Brusatol] (compound dose: 10 uM) | 0.432 ± 0.034 | 0.1176 ± 0.00049
COc1ccc([C@H]2OC[C@H]3[C@@H]2CO[C@H]3c2ccc(O[C@@H]3O[C@H](CO)[C@@H](O)[C@H](O)[C@H]3O)c(OC)c2)cc1OC [Phillyrin] (compound dose: 10 uM) | 0.978 ± 0.024 | 0.866 ± 0.16
C=C1C(=O)O[C@H]2C[C@H](C)C(/C=C/C(C)=O)=CC[C@H]12 [Xanthatin] (compound dose: 10 uM) | 0.66 ± 0.18 | 0.13 ± 0.042

Structure (SMILES) | cell viability [1] | kynurenine production [2]
CC(=O)O[C@]12CCC(C(=O)O)=CC[C@]13CC[C@H]2[C@@](C)(/C=C/C=C(\C)C(=O)O)OC3=O [Pseudolaric Acid C2] (compound dose: 10 uM) | 1.017 ± 0.0098 | 0.728 ± 0.017
O=c1cc(-c2ccc(O)c(O)c2)oc2c([C@@H]3O[C@H](CO)[C@@H](O)[C@H](O)[C@H]3O)c(O)cc(O)c12 [Orientin] (compound dose: 10 uM) | 0.922 ± 0.069 | 0.918 ± 0.1
CC(=O)O[C@H]1CC/C(C)=C/CC/C(C)=C/C[C@]2(C(C)C)CC[C@@]1(C)O2 [Incensole Acetate] (compound dose: 10 uM) | 1.11 ± 0.01 | 0.941 ± 0.18
CC(C)=CCC[C@](C)(O[C@@H]1O[C@H](CO[C@@H]2O[C@H](CO)[C@@H](O)[C@H](O)[C@H]2O)[C@@H](O)[C@H](O)[C@H]1O)[C@H]1CC[C@]2(C)[C@@H]1[C@H](O)C[C@@H]1[C@@]3(C)CC[C@H](O[C@@H]4O[C@H](CO)[C@@H](O)[C@H](O)[C@H]4O[C@@H]4O[C@H](CO)[C@@H](O)[C@H](O)[C@H]4O[C@@H]4OC[C@@H](O)[C@H](O)[C@H]4O)C(C)(C)[C@@H]3CC[C@]12C [Notoginsenoside Fa] (compound dose: 10 uM) | 1.21 ± 0.15 | 1.06 ± 0.13
CC1(C)[C@@H](O)CC[C@]2(C)[C@H]3C(=O)C=C4[C@H]5C[C@@](C)(C(=O)O)CC[C@]5(C)CC[C@@]4(C)[C@]3(C)CC[C@@H]12 [18α-Glycyrrhetinic acid] (compound dose: 10 uM) | 1.06 ± 0.11 | 0.943 ± 0.14
CC(=O)OC[C@H]1O[C@@H](OC[C@H]2O[C@@H](OC(=O)[C@]34CCC(C)(C)C[C@H]3C3=CC[C@@H]5[C@@]6(C)CC[C@H](O[C@@H]7OC[C@H](O)[C@H](O)[C@H]7O[C@@H]7O[C@H](CO)[C@@H](O)[C@H](O)[C@H]7O)C(C)(C)[C@@H]6CC[C@@]5(C)[C@]3(C)CC4)[C@H](O)[C@@H](O)[C@@H]2O)[C@H](O)[C@@H](O)[C@@H]1O[C@@H]1O[C@@H](C)[C@H](O)[C@@H](O)[C@H]1O [Acanthopanaxoside B] (compound dose: 10 uM) | 1.095 ± 0.0013 | 1.01 ± 0.17
CC1(C)CCC[C@](C)([C@H]2CC[C@]3(C)[C@@H]2[C@H](O)C[C@@H]2[C@@]4(C)CC[C@H](O)C(C)(C)[C@@H]4[C@@H](O)C[C@]23C)O1 [Panaxatriol] (compound dose: 10 uM) | 0.926 ± 0.025 | 0.846 ± 0.073
COC(=O)C1=CO[C@@H](O[C@@H]2O[C@H](CO)[C@@H](O)[C@H](O)[C@H]2O)[C@@H]2C(COC(C)=O)=C[C@H](O)[C@H]12 [Daphylloside] (compound dose: 10 uM) | 0.999 ± 0.062 | 0.888 ± 0.048
CC(=O)OC1COC(OC2CCC34CC35CCC3(C)C(C6(C)CCC(C(C)(C)O)O6)C(O)CC3(C)C5CC(OC3OC(CO)C(O)C(O)C3O)C4C2(C)C)C(OC(C)=O)C1O (stereo not drawn) [Isoastragaloside I] (compound dose: 10 uM) | 0.983 ± 0.0057 | 0.925 ± 0.059
C/C=C(/C)C(=O)O[C@H]1[C@H](OC(C)=O)[C@]2(CO)[C@H](O)C[C@]3(C)C(=CC[C@@H]4[C@@]5(C)CC[C@H](O[C@@H]6O[C@H](C(=O)O)[C@@H](O[C@@H]7O[C@H](CO)[C@@H](O)[C@H](O)[C@H]7O)[C@H](O)[C@H]6O[C@@H]6O[C@H](CO)[C@@H](O)[C@H](O)[C@H]6O)[C@](C)(CO)[C@@H]5CC[C@]43C)[C@@H]2CC1(C)C [Escin IB] (compound dose: 10 uM) | 0.915 ± 0.022 | 0.801 ± 0.012
C[C@H]1O[C@@H](Oc2c(-c3cc(O)c(O)c(O)c3)oc3cc(O)cc(O)c3c2=O)[C@@H](O)[C@@H](O)[C@@H]1O [Myricitrin] (compound dose: 10 uM) | 0.988 ± 0.021 | 0.694 ± 0.16
C=C(C)[C@@H]1CCC2=CC(=O)C[C@@H](C)[C@]2(C)C1 [Nootkatone] (compound dose: 10 uM) | 0.9333 ± 0.0022 | 0.932 ± 0.073
C=C(C(=O)O)[C@@H]1CC[C@@H](C)[C@@H]2CCC(C)=C[C@@H]21 [Artemisic acid] (compound dose: 10 uM) | 0.828 ± 0.3 | 0.594 ± 0.14
CC(C)=CCC[C@@H](C)CC=O [(R)-(+)-Citronellal] (compound dose: 10 uM) | 1.07 ± 0.035 | 1.44 ± 0.056
CC(CCC(OC1OC(CO)C(O)C(O)C1OC1OC(CO)C(O)C(O)C1O)C(C)(C)O)C1CCC2(C)C3CC=C4C(CCC(OC5OC(COC6OC(CO)C(O)C(O)C6O)C(O)C(O)C5O)C4(C)C)C3(C)C(O)CC12C (stereo not drawn) [Mogroside IV] (compound dose: 10 uM) | 0.996 ± 0.11 | 1.12 ± 0.23
CC(C)=CCC[C@](C)(O)[C@@H]1CC=C(C)CC1 [Levomenol] (compound dose: 10 uM) | 0.676 ± 0.54 | 1.16 ± 0.056
C=CC(C)(O)CCC=C(C)CCC=C(C)C (mixture of isomers) [Nerolidol] (compound dose: 10 uM) | 1.01 ± 0.043 | 0.798 ± 0.2
CC(C)=CC/C=C(/C)[C@H]1CC[C@@]2(C)[C@@H]1[C@@H](O)CC1[C@@]3(C)CCC(O[C@@H]4O[C@H](CO)[C@@H](O)[C@H](O)[C@H]4O)C(C)(C)C3CC[C@]12C (stereo partly drawn) [Ginsenoside Rh3] (compound dose: 10 uM) | – | 0.858 ± 0.029
